Results filed as inconclusive are left out. Active and inactive are the calls of the source. Calls come from the whole dose curve; as a rule, active = well fitted inhibition curve with a large enough effect; inconclusive = small, poorly fitted or top-dose-only effect; inactive = flat fitted curve, though single readings scatter.

This experiment deals with NIH3T3. Put plainly: qHTS assay to identify novel small-molecules to repurpose for Merkel cell carcinoma treatment (AID 1296009). Note: nearly all actives have a fitted effect of over 60% in size. The note with it: MCC and control cell lines, CellTiter-Glo viability, 72 h; at 44.8 µM (top of the series) unless noted. The procedure, abridged: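 72 hr, 37 degree celsius; NPC 8-pt / MIPE 11-pt dose response; compound pinned in DMSO; CellTiter-Glo, 10 min RT, luminescence; normalized to no-cell and DMSO controls.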
(In general: qHTS replaces the single test concentration by a dilution series.)
`C/C(=C\CCC1(C)C2CC3C(C2)C31C)C(=O)O` (stereo not given): the outcome was inactive.

As for `CCCC1=CC2=C(CO1)C(=O)C(C)(O)C(OC(=O)c1c(C)cc(OC)cc1O)C2` (stereo not given), the outcome is “inactive [at 17.4 µM]”.

In the case of `COc1cnc(-n2cnc(C)n2)c2[nH]cc(C(=O)C(=O)N3CCN(C(=O)c4ccccc4)CC3)c12`, the compound was classed as inactive.

As for `CCCC/C=C\CCCCCc1cc(=O)c2ccccc2n1C`, the result was inactive.

On to `CCN1CCN(C(=O)N[C@@H](C(=O)N[C@@H]2C(=O)N3[C@@H]2SC(C)(C)[C@@H]3C(=O)O)c2ccccc2)C(=O)C1=O`, for which the outcome was inactive.

With `C[C@@H]1O[C@@H](O[C@@H]2[C@@H](O)[C@H](O[C@H]3[C@H](O[C@H]4CC[C@@]5(C)C(CC[C@]6(C)C5CC=C5[C@@H]7CC(C)(C)CC[C@]7(C(=O)O[C@@H]7O[C@H](CO)[C@@H](O)[C@H](O)[C@H]7O)CC[C@]56C)C4(C)C)O[C@H](C(=O)O)[C@@H](O)[C@@H]3O)OC[C@H]2O)[C@H](O)[C@H](O)[C@H]1O` (stereo not given in full), the outcome was “inactive [at 9.27 µM]”.

Regarding `COC(=O)C1=COC(O[C@@H]2O[C@H](CO)[C@@H](O)[C@H](O)[C@H]2O)/C(=C\COC(=O)/C=C/c2ccccc2)C1CC(=O)OCCc1ccc(O)cc1` (stereo not given in full), the outcome is “inactive [at 17.4 µM]”.

Turning to `C=CC(C)(O)CC/C=C(\C)C1CC=C(C)C(=O)O1` (stereo not given), the outcome was inactive.

For `COc1cc(/C=C/C(=O)OC[C@H]2O[C@@H](OC3CC(C)=C(C(=O)O)C(C)(C)C3)[C@H](O)[C@@H](O)[C@@H]2O)cc(OC)c1O` (stereo not given in full), the outcome was “inactive [at 17.4 µM]”.

Turning to `CC1(C)C[C@H](O)C[C@@]2(C)[C@H]1[C@H](O)C=C1COC(=O)[C@@]12O`, the compound was called inactive.

The values above are taken from PubChem BioAssay (NCATS).
